Data as given in PMC8222333, “AsCas12a ultra nuclease facilitates the rapid generation of therapeutic cell medicines”.

How the values were obtained:
[1] = target: dAsCas12a WT (Acidaminococcus sp., UniProt U2UMQ6 1-1307, D908A;E993A;D1235A); assay: Spec-seq (native PAGE EMSA with sequencing of bound and unbound); 25 mM Tris-HCl pH 7.4, 150 mM KCl, 5 mM MgCl2, 10% glycerol, 1 mM DTT, 40 ng/uL salmon sperm DNA; 400 nM Cas12a, 480 nM crRNA, 50 nM library, 37 C 1 h; native P; high values mean tight binding
[2] = target: dAsCas12a Ultra (Acidaminococcus sp., UniProt U2UMQ6 1-1307, M537R;F870L;D908A;E993A;D1235A); assay: Spec-seq (native PAGE EMSA with sequencing of bound and unbound); 25 mM Tris-HCl pH 7.4, 150 mM KCl, 5 mM MgCl2, 10% glycerol, 1 mM DTT, 40 ng/uL salmon sperm DNA; 400 nM Cas12a, 480 nM crRNA, 50 nM library, 37 C 1 h; native PAGE at room temperature; high values mean tight binding; details: protein: recombinant
[3] = target: dAsCas12a E174R (Acidaminococcus sp., UniProt U2UMQ6 1-1307, E174R;D908A;E993A;D1235A); assay: as above; details: protein: recombinant;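 also: relative affinity from the bound to unbound sequence frequency ratio in Spec-seq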
[4] = target: dAsCas12a S542R (Acidaminococcus sp., UniProt U2UMQ6 1-1307, S542R;D908A;E993A;D1235A); assay: as above; details: protein: recombinant;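 also: relative affinity from the bound to unbound sequence frequency ratio in Spec-seq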
[5] = target: dAsCas12a K548R (Acidaminococcus sp., UniProt U2UMQ6 1-1307, K548R;D908A;E993A;D1235A); assay: as above; details: protein: recombinant
[6] = target: d-enCas12a (Acidaminococcus sp., UniProt U2UMQ6 1-1307, E174R;S542R;K548R;D908A;E993A;D1235A); assay: as above; details: protein: recombinant
[7] = target: d-enCas12a-Ultra (Acidaminococcus sp., UniProt U2UMQ6 1-1307, E174R;S542R;K548R;M537R;F870L;D908A;E993A;D1235A); assay: as above; details: protein: recombinant;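 also: relative affinity from the bound to unbound sequence frequency ratio in Spec-seq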

Binder | binding signal [1] [lnKA] | binding signal [2] [lnKA] | binding signal [3] [lnKA] | binding signal [4] [lnKA] | binding signal [5] [lnKA] | binding signal [6] [lnKA] | binding signal [7] [lnKA]
ATTT (dsDNA) DNA 1: GCTATCTAGTGCTCAGTACGCACTGATTTAGGAAACTTCTGGCAGGACCAGGTCATGAGATCGGAAGAGCACACGTCTGAACTCCAGTCA DNA 2: TGACTGGAGTTCAGACGTGTGCTCTTCCGATCTCATGACCTGGTCCTGCCAGAAGTTTCCTAAATCAGTGCGTACTGAGCACTAGATAGC RNA: AAUUUCUACUCUUGUAGAUAGGAAACUUCUGGCAGGACC | -8.27 | -7.31 | -6.8 | -7.13 | -8.23 | -2.42 | -0.548
AATC (dsDNA) DNA 1: GCTATCTAGTGCTCAGTACGCACTGAATCAGGAAACTTCTGGCAGGACCAGGTCATGAGATCGGAAGAGCACACGTCTGAACTCCAGTCA DNA 2: TGACTGGAGTTCAGACGTGTGCTCTTCCGATCTCATGACCTGGTCCTGCCAGAAGTTTCCTGATTCAGTGCGTACTGAGCACTAGATAGC RNA: AAUUUCUACUCUUGUAGAUAGGAAACUUCUGGCAGGACC |  | -8.65 | -8.08 | -8.19 | -8.64 | -2.56 | -0.883
ACTC (dsDNA) DNA 1: GCTATCTAGTGCTCAGTACGCACTGACTCAGGAAACTTCTGGCAGGACCAGGTCATGAGATCGGAAGAGCACACGTCTGAACTCCAGTCA DNA 2: TGACTGGAGTTCAGACGTGTGCTCTTCCGATCTCATGACCTGGTCCTGCCAGAAGTTTCCTGAGTCAGTGCGTACTGAGCACTAGATAGC RNA: AAUUUCUACUCUUGUAGAUAGGAAACUUCUGGCAGGACC |  | -6.74 | -6.65 | -7.33 |  | -4.8 | -1.58
AATA (dsDNA) DNA 1: GCTATCTAGTGCTCAGTACGCACTGAATAAGGAAACTTCTGGCAGGACCAGGTCATGAGATCGGAAGAGCACACGTCTGAACTCCAGTCA DNA 2: TGACTGGAGTTCAGACGTGTGCTCTTCCGATCTCATGACCTGGTCCTGCCAGAAGTTTCCTTATTCAGTGCGTACTGAGCACTAGATAGC RNA: AAUUUCUACUCUUGUAGAUAGGAAACUUCUGGCAGGACC |  | -8.32 | -7.04 | -8.13 |  | -2.24 | -0.762
AGGA (dsDNA) DNA 1: GCTATCTAGTGCTCAGTACGCACTGAGGAAGGAAACTTCTGGCAGGACCAGGTCATGAGATCGGAAGAGCACACGTCTGAACTCCAGTCA DNA 2: TGACTGGAGTTCAGACGTGTGCTCTTCCGATCTCATGACCTGGTCCTGCCAGAAGTTTCCTTCCTCAGTGCGTACTGAGCACTAGATAGC RNA: AAUUUCUACUCUUGUAGAUAGGAAACUUCUGGCAGGACC |  | -8.33 |  | -8.24 |  | -5.52 | -3.42
ACTA (dsDNA) DNA 1: GCTATCTAGTGCTCAGTACGCACTGACTAAGGAAACTTCTGGCAGGACCAGGTCATGAGATCGGAAGAGCACACGTCTGAACTCCAGTCA DNA 2: TGACTGGAGTTCAGACGTGTGCTCTTCCGATCTCATGACCTGGTCCTGCCAGAAGTTTCCTTAGTCAGTGCGTACTGAGCACTAGATAGC RNA: AAUUUCUACUCUUGUAGAUAGGAAACUUCUGGCAGGACC |  | -7.24 | -5.96 | -7.5 |  | -5.02 | -1.82
ACTT (dsDNA) DNA 1: GCTATCTAGTGCTCAGTACGCACTGACTTAGGAAACTTCTGGCAGGACCAGGTCATGAGATCGGAAGAGCACACGTCTGAACTCCAGTCA DNA 2: TGACTGGAGTTCAGACGTGTGCTCTTCCGATCTCATGACCTGGTCCTGCCAGAAGTTTCCTAAGTCAGTGCGTACTGAGCACTAGATAGC RNA: AAUUUCUACUCUUGUAGAUAGGAAACUUCUGGCAGGACC |  | -8.57 | -8.23 | -7.91 |  | -5.7 | -3.19
AGAA (dsDNA) DNA 1: GCTATCTAGTGCTCAGTACGCACTGAGAAAGGAAACTTCTGGCAGGACCAGGTCATGAGATCGGAAGAGCACACGTCTGAACTCCAGTCA DNA 2: TGACTGGAGTTCAGACGTGTGCTCTTCCGATCTCATGACCTGGTCCTGCCAGAAGTTTCCTTTCTCAGTGCGTACTGAGCACTAGATAGC RNA: AAUUUCUACUCUUGUAGAUAGGAAACUUCUGGCAGGACC |  | -8.87 | -8.92 | -8.59 |  | -5.61 | -3.36
